# Reference: PMC9911399, “Two distinct binding modes provide the RNA-binding protein RbFox with extraordinary sequence specificity”
# Residue numbers refer to the chain shown, from its start. Whole data set: some 16,000 sequences, median “ka relative to ugcaugu” near 0.0091, cut for the highest 2% near 0.032. For the sample, the highest values were picked, then their nearest neighbours and some sequences at random.
# T1: RBFOX1 RRM (Homo sapiens, UniProt Q9NWB1 109-208)
# T1 sequence: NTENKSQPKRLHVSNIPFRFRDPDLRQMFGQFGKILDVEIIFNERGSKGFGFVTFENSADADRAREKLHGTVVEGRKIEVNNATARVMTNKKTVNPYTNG
# B1: AGCCGGG (DNA:RNA)
# RNA: GGGAGACCGGAAUUCAGAUUGUCCAGCCGGGUUAAAUCCCGUCGUAGCCACCA
# DNA 1: CAATCTGAATTCCGGTCTCCC
# DNA 2: TGGTGGCTACGACGGGATT
# B2: GUUCCGG (DNA:RNA)
# RNA: B1 RNA with A25G, G26U, C27U, G29C
# DNA 1: CAATCTGAATTCCGGTCTCCC
# DNA 2: TGGTGGCTACGACGGGATT
# B3: UUCCAAA (DNA:RNA)
# RNA: B1 RNA with A25U, G26U, G29A, G30A, G31A
# DNA 1: CAATCTGAATTCCGGTCTCCC
# DNA 2: TGGTGGCTACGACGGGATT
# B4: GACAUUG (DNA:RNA)
# RNA: B1 RNA with A25G, G26A, C28A, G29U, G30U
# DNA 1: CAATCTGAATTCCGGTCTCCC
# DNA 2: TGGTGGCTACGACGGGATT
# B5: GCUAGUA (DNA:RNA)
# RNA: B1 RNA with A25G, G26C, C27U, C28A, G30U, G31A
# DNA 1: CAATCTGAATTCCGGTCTCCC
# DNA 2: TGGTGGCTACGACGGGATT
# B6: GCAAACC (DNA:RNA)
# RNA: GGGAGACCGGAAUUCAGAUUGUCCGCAAACCUUAAAUCCCGUCGUAGCCACCA
# DNA 1: CAATCTGAATTCCGGTCTCCC
# DNA 2: TGGTGGCTACGACGGGATT
# B7: GCGUGGG (DNA:RNA)
# RNA: B1 RNA with A25G, G26C, C27G, C28U
# DNA 1: CAATCTGAATTCCGGTCTCCC
# DNA 2: TGGTGGCTACGACGGGATT
# B8: AGAAUCG (DNA:RNA)
# RNA: B1 RNA with C27A, C28A, G29U, G30C
# DNA 1: CAATCTGAATTCCGGTCTCCC
# DNA 2: TGGTGGCTACGACGGGATT
# B9: AAGCGGU (DNA:RNA)
# RNA: B1 RNA with G26A, C27G, G31U
# DNA 1: CAATCTGAATTCCGGTCTCCC
# DNA 2: TGGTGGCTACGACGGGATT
# B10: AAAGAAG (DNA:RNA)
# RNA: B1 RNA with G26A, C27A, C28G, G29A, G30A
# DNA 1: CAATCTGAATTCCGGTCTCCC
# DNA 2: TGGTGGCTACGACGGGATT
# B11: GCUUCCG (DNA:RNA)
# RNA: B6 RNA with A27U, A28U, A29C, C31G
# DNA 1: CAATCTGAATTCCGGTCTCCC
# DNA 2: TGGTGGCTACGACGGGATT
# B12: GCGCUUC (DNA:RNA)
# RNA: B6 RNA with A27G, A28C, A29U, C30U
# DNA 1: CAATCTGAATTCCGGTCTCCC
# DNA 2: TGGTGGCTACGACGGGATT
# B13: CGUCCGC (DNA:RNA)
# RNA: B1 RNA with A25C, C27U, G29C, G31C
# DNA 1: CAATCTGAATTCCGGTCTCCC
# DNA 2: TGGTGGCTACGACGGGATT
# B14: GCUUGUG (DNA:RNA)
# RNA: B1 RNA with A25G, G26C, C27U, C28U, G30U
# DNA 1: CAATCTGAATTCCGGTCTCCC
# DNA 2: TGGTGGCTACGACGGGATT
# B15: GCUUCUG (DNA:RNA)
# RNA: B6 RNA with A27U, A28U, A29C, C30U, C31G
# DNA 1: CAATCTGAATTCCGGTCTCCC
# DNA 2: TGGTGGCTACGACGGGATT
# B16: GUCCCGC (DNA:RNA)
# RNA: B1 RNA with A25G, G26U, G29C, G31C
# DNA 1: CAATCTGAATTCCGGTCTCCC
# DNA 2: TGGTGGCTACGACGGGATT
# B17: ACUGUGU (DNA:RNA)
# RNA: B1 RNA with G26C, C27U, C28G, G29U, G31U
# DNA 1: CAATCTGAATTCCGGTCTCCC
# DNA 2: TGGTGGCTACGACGGGATT
# B18: ACCCUUU (DNA:RNA)
# RNA: B1 RNA with G26C, G29U, G30U, G31U
# DNA 1: CAATCTGAATTCCGGTCTCCC
# DNA 2: TGGTGGCTACGACGGGATT
# B19: GACAGCA (DNA:RNA)
# RNA: B6 RNA with C26A, A27C, A29G, C31A
# DNA 1: CAATCTGAATTCCGGTCTCCC
# DNA 2: TGGTGGCTACGACGGGATT
# B20: GUGAAUA (DNA:RNA)
# RNA: B6 RNA with C26U, A27G, C30U, C31A
# DNA 1: CAATCTGAATTCCGGTCTCCC
# DNA 2: TGGTGGCTACGACGGGATT
# B21: UGGGGUG (DNA:RNA)
# RNA: B1 RNA with A25U, C27G, C28G, G30U
# DNA 1: CAATCTGAATTCCGGTCTCCC
# DNA 2: TGGTGGCTACGACGGGATT
# B22: UGGUGUU (DNA:RNA)
# RNA: B1 RNA with A25U, C27G, C28U, G30U, G31U
# DNA 1: CAATCTGAATTCCGGTCTCCC
# DNA 2: TGGTGGCTACGACGGGATT
# B23: UGGUGGG (DNA:RNA)
# RNA: B1 RNA with A25U, C27G, C28U
# DNA 1: CAATCTGAATTCCGGTCTCCC
# DNA 2: TGGTGGCTACGACGGGATT
# B24: UGGGGAA (DNA:RNA)
# RNA: B1 RNA with A25U, C27G, C28G, G30A, G31A
# DNA 1: CAATCTGAATTCCGGTCTCCC
# DNA 2: TGGTGGCTACGACGGGATT
# B25: UGGGAAG (DNA:RNA)
# RNA: B1 RNA with A25U, C27G, C28G, G29A, G30A
# DNA 1: CAATCTGAATTCCGGTCTCCC
# DNA 2: TGGTGGCTACGACGGGATT
# B26: CUGGAAG (DNA:RNA)
# RNA: B1 RNA with A25C, G26U, C27G, C28G, G29A, G30A
# DNA 1: CAATCTGAATTCCGGTCTCCC
# DNA 2: TGGTGGCTACGACGGGATT
# B27: CUGGUGU (DNA:RNA)
# RNA: B1 RNA with A25C, G26U, C27G, C28G, G29U, G31U
# DNA 1: CAATCTGAATTCCGGTCTCCC
# DNA 2: TGGTGGCTACGACGGGATT
# B28: UGGGAGU (DNA:RNA)
# RNA: B1 RNA with A25U, C27G, C28G, G29A, G31U
# DNA 1: CAATCTGAATTCCGGTCTCCC
# DNA 2: TGGTGGCTACGACGGGATT
# B29: UGGAGUU (DNA:RNA)
# RNA: B1 RNA with A25U, C27G, C28A, G30U, G31U
# DNA 1: CAATCTGAATTCCGGTCTCCC
# DNA 2: TGGTGGCTACGACGGGATT
# B30: UGGAAGU (DNA:RNA)
# RNA: B1 RNA with A25U, C27G, C28A, G29A, G31U
# DNA 1: CAATCTGAATTCCGGTCTCCC
# DNA 2: TGGTGGCTACGACGGGATT
# B31: UGGGUGU (DNA:RNA)
# RNA: B1 RNA with A25U, C27G, C28G, G29U, G31U
# DNA 1: CAATCTGAATTCCGGTCTCCC
# DNA 2: TGGTGGCTACGACGGGATT
# B32: UGGGGAG (DNA:RNA)
# RNA: B1 RNA with A25U, C27G, C28G, G30A
# DNA 1: CAATCTGAATTCCGGTCTCCC
# DNA 2: TGGTGGCTACGACGGGATT
# Target: T1, RBFOX1 RRM
# Assay: EMSA; HiTS-Eq, 1 nM pool, 10 min; buffer printed only for the single-RNA assays: 10 mM Tris pH 7.5, 150 mM NaCl, 3.4 mM EDTA, 0.001% NP-40, 30 C
# Conditions: tags: His6 N-terminal (pET28a); label: 5' 32P
# How it was run: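 Purified wild-type or mutant RbFox RRM at increasing concentrations was equilibrated with 1 nM of 5′-radiolabelled RNA carrying 7 randomized nucleotides for 10 min in 50 µL. Unbound RNA was separated by 8% native PAGE and sequenced. Relative association constants came from read-count changes of each RNA species compared with the control reaction, normalised to the cognate motif.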
row,Binder,binding signal
1,B1,0.0115 KA relative to UGCAUGU
2,B2,0.0142 KA relative to UGCAUGU
3,B3,0.00275 KA relative to UGCAUGU
4,B4,0.0146 KA relative to UGCAUGU
5,B5,0.0137 KA relative to UGCAUGU
6,B6,0.00398 KA relative to UGCAUGU
7,B7,0.0174 KA relative to UGCAUGU
8,B8,0.00981 KA relative to UGCAUGU
9,B9,0.00838 KA relative to UGCAUGU
10,B10,0.00539 KA relative to UGCAUGU
11,B11,0.0121 KA relative to UGCAUGU
12,B12,0.0175 KA relative to UGCAUGU
13,B13,0.00928 KA relative to UGCAUGU
14,B14,0.0418 KA relative to UGCAUGU
15,B15,0.0318 KA relative to UGCAUGU
16,B16,0.0018 KA relative to UGCAUGU

row,Binder,binding signal
1,B17,0.016 KA relative to UGCAUGU
2,B18,0.00524 KA relative to UGCAUGU
3,B19,0.0143 KA relative to UGCAUGU
4,B20,0.00781 KA relative to UGCAUGU
5,B21,0.0422 KA relative to UGCAUGU
6,B22,0.0267 KA relative to UGCAUGU
7,B23,0.0153 KA relative to UGCAUGU
8,B24,0.0174 KA relative to UGCAUGU
9,B25,0.0374 KA relative to UGCAUGU
10,B26,0.0188 KA relative to UGCAUGU
11,B27,0.0254 KA relative to UGCAUGU
12,B28,0.0357 KA relative to UGCAUGU
13,B29,0.0241 KA relative to UGCAUGU
14,B30,0.0205 KA relative to UGCAUGU
15,B31,0.0478 KA relative to UGCAUGU
16,B32,0.0199 KA relative to UGCAUGU
